Results filed as inconclusive are left out. Where a structure was tested more than once in an assay, its records may differ in their call. The source made the active and inactive calls. Calls come from the whole dose curve; as a rule, active = well fitted inhibition curve with a large enough effect; inconclusive = small, poorly fitted or top-dose-only effect; inactive = no such curve, though single readings can be large or run the other way.
What follows are compounds tested against Muscarinic acetylcholine receptor M1 (Rattus norvegicus) (UniProt P08482) (assay: qHTS Assay for Antagonists of Acetylcholine Muscarinic M1 Receptor: Kinetic Measurement of Intracellular Calcium Response (AID 943)). Details: M1-expressing cells, kinetic intracellular calcium fluorescence; series mostly up to 35.3 µM; activity change, negative = inhibition: at the top concentration.
Sequence of Muscarinic acetylcholine receptor M1 (Rattus norvegicus) (P08482 whole entry, looked up): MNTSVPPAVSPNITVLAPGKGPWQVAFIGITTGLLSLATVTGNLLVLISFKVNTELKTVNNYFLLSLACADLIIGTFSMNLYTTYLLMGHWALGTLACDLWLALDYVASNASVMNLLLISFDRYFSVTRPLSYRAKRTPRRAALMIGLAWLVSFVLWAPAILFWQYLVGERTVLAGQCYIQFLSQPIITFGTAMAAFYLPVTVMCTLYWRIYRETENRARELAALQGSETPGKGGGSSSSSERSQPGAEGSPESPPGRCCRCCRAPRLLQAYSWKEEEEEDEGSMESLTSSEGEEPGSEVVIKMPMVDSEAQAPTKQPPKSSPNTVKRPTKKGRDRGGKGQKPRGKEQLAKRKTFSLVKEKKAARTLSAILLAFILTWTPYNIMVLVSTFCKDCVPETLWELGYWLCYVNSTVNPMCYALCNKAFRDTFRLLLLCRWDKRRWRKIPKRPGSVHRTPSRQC
Outline: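 CHO cells expressing rat M1 receptor, Fluo-4 loaded, preincubated 10 min with compound, then stimulated with EC80 carbachol (100 nM final). Kinetic calcium fluorescence over 4 min; response taken as peak over basal signal.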
Note: nearly all actives have a fitted effect of over 75% in size.
Potency is the fitted concentration of half-maximal effect.

Row | Compound | activity change, negative = inhibition | Potency
1 | COc1ccc2[nH]c3c(c2c1)CCNC3 | 1.07% (inactive) | 
2 | NNC(=O)c1ccc(O)cc1 | -43.3% (inactive) | 
3 | NCCCP(=O)(O)O | -26.3% (inactive) | 
4 | CNC(=O)OCC[N+](C)(C)C | -6.01% (inactive) | 
5 | NC(=O)c1cc(N2CC2)c([N+](=O)[O-])cc1[N+](=O)[O-] | -26.3% (inactive) | 
6 | CCCN(CCC)[C@@H]1CCc2cccc(O)c2C1 |  | 3.98 µM (active) and inactive
7 | CCCn1c(=O)c2[nH]c(C3CCCC3)nc2n(CCCOC(=O)c2ccc(S(=O)(=O)F)cc2)c1=O |  | 5.01 µM (active)
8 | Nc1ccc(CCN2CCN(c3cccc(C(F)(F)F)c3)CC2)cc1 |  | 11.2 µM (active)
9 | Cc1[nH]c2ccc(O)cc2c1CCN | -33% (inactive) | 

Each compound was assayed against Muscarinic acetylcholine receptor M1 (Rattus norvegicus) (UniProt P08482) (assay: qHTS Assay for Antagonists of Acetylcholine Muscarinic M1 Receptor: Measurement of IP-One Response (AID 944)). Details: CHO-M1 cells, IP-One HTRF, antagonist mode; series mostly up to 46.1 µM; activity change, negative = inhibition: at the top concentration.
Outline: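 CHO cells stably expressing rat M1, pretreated 10 min with compound, then stimulated 30 min with carbachol at EC80 (200 nM) in LiCl-containing buffer pH 7.4; IP1 accumulation read by HTRF competition (665/620 nm).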

Row | Compound | activity change, negative = inhibition | Potency
10 | CC(=O)NBr | -15.4% (inactive) | 
11 | CCCn1c(C)c(C(=O)c2ccc3ccccc3c2)c2ccccc21 | -15.3% (inactive) | 
12 | COc1ccc2[nH]c3c(c2c1)CCNC3 | -43.8% (inactive) | 
13 | CC(C)NP(=O)(NC(C)C)OP(=O)(NC(C)C)NC(C)C | -20.8% (inactive) | 
14 | O=[N+]([O-])c1ccc2nc(N3CCNCC3)ccc2c1 | -43.8% (inactive) | 
15 | CNC(=O)OCC[N+](C)(C)C | 41.9% (inactive) | 
16 | NC(=O)c1cc(N2CC2)c([N+](=O)[O-])cc1[N+](=O)[O-] | -40.4% (inactive) | 
17 | NCCc1ccc(S(=O)(=O)F)cc1 | -32.3% (inactive) | 
18 | C[N+](C)(C)CCOC(=O)CBr | -28.9% (inactive) | 
19 | CCCN(CCC)[C@@H]1CCc2cccc(O)c2C1 |  | 7.08 µM (active) and inactive
20 | CCCN(CCC)CCc1ccc(O)c(O)c1 | -15.6% (inactive) | 
21 | CN(N=O)c1ccc(O)c(O)c1 | 6.65% (inactive) | 
22 | N[C@@H](Cn1oc(=O)[nH]c1=O)C(=O)O | -12.5% (inactive) | 

— PubChem BioAssay (NCATS)
